As a reminder, the Inhibition is the change of the read-out against control, counted positive when it falls.

For one test, the system named is Staphylococcus aureus. The experiment in a line: Antibacterial activity against Staphylococcus aureus MRSA ATCC 43300 (CO-ADD:GP_020); MIC in CAMBH media using NBS plates, by Resazurin F(560/590). It counts as functional. The following applies: Concentration 20 uM, ASSAY_TEST Inhibition of Bacterial Growth, detection method Resazurin, Fluorescence (ex560/em590), MEDIA CAMHB, plate type 384well, CORNING #3640, time 18 hr.

For the next test, the system named is Acinetobacter baumannii. The experiment in a line: Antibacterial activity against Acinetobacter baumannii ATCC 19606 (CO-ADD:GN_034); MIC in CAMBH media using NBS plates, by Resazurin F(560/590). Format: functional. The conditions noted are these: Concentration 20 uM, ASSAY_TEST Inhibition of Bacterial Growth, detection method Resazurin, Fluorescence (ex560/em590), MEDIA CAMHB, plate type 384well, CORNING #3640, time 18 hr.

The subject of a further test is Escherichia coli. The experiment in a line: Antibacterial activity against Escherichia coli ATCC 25922 (CO-ADD:GN_001); MIC in CAMBH media using NBS plates, by Resazurin F(560/590). It counts as functional. The conditions noted are these: Concentration 20 uM, ASSAY_TEST Inhibition of Bacterial Growth, detection method Resazurin, Fluorescence (ex560/em590), MEDIA CAMHB, plate type 384well, CORNING #3640, time 18 hr.

The next test deals with Klebsiella pneumoniae. The following applies: Concentration 20 uM; ASSAY_TEST Inhibition of Bacterial Growth; detection method Absorption (OD600); MEDIA CAMHB; plate type 384well; NBS; CORNING #3640; time 18 hr.
Another test has as its system Candida albicans. The following applies: 20 µM.
In another test the test system is Cryptococcus neoformans. The conditions noted are these: Concentration 20 uM; ASSAY_TEST Inhibition of Fungal Growth; detection method Resazurin; Absorption (OD600-OD570); plate type 384well; NBS; CORNING #3640.

Structures are written as SMILES. For part of these data: Potency and affinity values are given separately.

Take `NS(=O)(=O)c1cc2c(cc1Cl)NC(CC1CCCC1)NS2(=O)=O` (stereo not given) [CYCLOPENTHIAZIDE]: the Inhibition in the test on Staphylococcus aureus was 1.39%; in the test with Acinetobacter baumannii it was 8.9%; in the test on Escherichia coli, -12.38%; in the test on Klebsiella pneumoniae, 7.07%; with Candida albicans, 3.92%; with Cryptococcus neoformans, 5.84%.

Take `CC(=O)NCCCOc1ccc([N+](=O)[O-])cc1Cl`: the Inhibition in the test on Staphylococcus aureus is 3.67%; in the test on Acinetobacter baumannii, -1.89%; with Escherichia coli, 11.85%; in the test with Klebsiella pneumoniae, 3.56%; in the test on Candida albicans, 0.9%; in the test with Cryptococcus neoformans, -4.3%.

Regarding `Cc1c(NC(=O)Nc2c(Cl)cccc2Cl)c(=O)n(-c2ccccc2)n1C`, the Inhibition in the test with Staphylococcus aureus is 9.25%; in the test with Acinetobacter baumannii it was 9.07%; in the test with Escherichia coli, 6.32%; in the test on Klebsiella pneumoniae, 8.26%; in the test with Candida albicans, -0.35%; in the test with Cryptococcus neoformans, -0.01%.

Take `CC(C)CNC(=O)/C=C\C(=O)O`: the Inhibition was -0.87% in the test on Staphylococcus aureus; -6.9% in the test with Acinetobacter baumannii; -14.17% in the test on Escherichia coli; 9.3% in the test on Klebsiella pneumoniae; 3.69% in the test with Candida albicans; 32.61% with Cryptococcus neoformans.

Consider `COc1ccc(C(=O)O)nc1C`, for which the Inhibition in the test with Staphylococcus aureus is -3.26%; in the test with Acinetobacter baumannii it was -9.48%; in the test on Escherichia coli, 11.67%; with Klebsiella pneumoniae it was 7.05%; in the test on Candida albicans it was -1.1%; with Cryptococcus neoformans, -14%.

For `Cn1ncc2c(Sc3ccc(Cl)cc3)ncnc21`, the Inhibition was -1.32% in the test on Staphylococcus aureus; 15.79% in the test on Acinetobacter baumannii; -1.92% in the test on Escherichia coli; 2.06% in the test on Klebsiella pneumoniae; 4.47% in the test on Candida albicans; -10.69% in the test on Cryptococcus neoformans.

As to `NS(=O)(=O)c1ccc(NC2(C(=O)O)CCCC2)cc1`, the Inhibition in the test with Staphylococcus aureus is 11.74%; in the test on Acinetobacter baumannii, 13.36%; in the test on Escherichia coli it was -10.3%; in the test with Klebsiella pneumoniae, 11.38%; in the test with Candida albicans it was 4.41%; in the test with Cryptococcus neoformans, 18.42%.

As for `CSc1nc(C)cc(S)n1`, the Inhibition was 0.72% in the test on Staphylococcus aureus; -7.16% with Acinetobacter baumannii; 3.46% in the test on Escherichia coli; 5.27% in the test on Klebsiella pneumoniae; 18.9% in the test on Candida albicans; -4.48% in the test on Cryptococcus neoformans.

Take `Nc1c(Cl)cc(S(N)(=O)=O)cc1S(N)(=O)=O`: the Inhibition with Staphylococcus aureus is 4.27%; in the test on Acinetobacter baumannii it was 9.37%; with Escherichia coli, 1.27%; in the test with Klebsiella pneumoniae, 26.17%; with Candida albicans it was 17.5%; in the test with Cryptococcus neoformans, -1.7%.

Turning to `O=C1c2cc([N+](=O)[O-])ccc2-c2cc(Br)c(NC(=NO)C(F)(F)F)cc21`, the Inhibition in the test on Staphylococcus aureus is 19.28%; with Acinetobacter baumannii, -25.99%; in the test with Escherichia coli it was 18.87%; in the test with Klebsiella pneumoniae, 6.86%; with Candida albicans, -4.85%; in the test on Cryptococcus neoformans it was -6.6%.

In the case of `Cc1nc2ccccc2nc1NS(=O)(=O)c1ccc(N)cc1`, the Inhibition was -35.57% with Staphylococcus aureus; -9.78% in the test on Acinetobacter baumannii; -4.56% with Escherichia coli; 7.2% with Klebsiella pneumoniae; 4.92% in the test with Candida albicans; -5.27% in the test on Cryptococcus neoformans.

Turning to `Nc1[nH]nc2nc(-c3ccccc3)nc(O)c12`, the Inhibition was -2.47% in the test with Staphylococcus aureus; -10.04% in the test with Acinetobacter baumannii; 2.06% with Escherichia coli; 6.75% in the test on Klebsiella pneumoniae; -0.22% in the test with Candida albicans; -3.34% in the test with Cryptococcus neoformans.

Regarding `C#CCNc1ccc(C(=O)OCC)cc1`, the Inhibition is 7.69% in the test with Staphylococcus aureus; 8.65% in the test with Acinetobacter baumannii; -0.61% in the test on Escherichia coli; 11.49% with Klebsiella pneumoniae; 5% in the test with Candida albicans; -3.8% with Cryptococcus neoformans.

With `CCCCCCCCCCC(C(=O)O)C1(C(=O)O)CCC(=O)O1` (stereo not given), the Inhibition is 8.92% in the test with Staphylococcus aureus; 10.41% in the test on Acinetobacter baumannii; 4.35% with Escherichia coli; 3.55% in the test on Klebsiella pneumoniae; 8.22% in the test with Candida albicans; -9.1% in the test on Cryptococcus neoformans.

On to `COc1cc2oc3cc(C)oc(=O)c3c2cc1OC`, for which the Inhibition with Staphylococcus aureus was 14.15%; in the test with Acinetobacter baumannii, 0.41%; in the test with Escherichia coli it was 8.42%; in the test with Klebsiella pneumoniae, 14.11%; in the test with Candida albicans, 1.88%; with Cryptococcus neoformans, -16.92%.

For the compound `CCCSc1nc2c(c(=O)n(C)c(=O)n2C)n1C`, the Inhibition is 3.15% with Staphylococcus aureus; -8.65% in the test with Acinetobacter baumannii; 0.8% with Escherichia coli; 7.42% in the test with Klebsiella pneumoniae; 2.63% in the test on Candida albicans; -7.02% with Cryptococcus neoformans.

On to `S=C(Nc1ccccc1)Nc1nccs1`, for which the Inhibition in the test on Staphylococcus aureus was -6.83%; in the test with Acinetobacter baumannii, 13.46%; in the test with Escherichia coli, -3.08%; with Klebsiella pneumoniae, 13.95%; with Candida albicans, 19.1%; in the test with Cryptococcus neoformans, 1.13%.

For the compound `CC(C)=C(c1ccc(Cl)cc1)c1c(N)ncnc1N`, the Inhibition is 3.52% in the test on Staphylococcus aureus; -10.84% in the test on Acinetobacter baumannii; 10.95% in the test with Escherichia coli; 14.5% with Klebsiella pneumoniae; -0.84% in the test with Candida albicans; -5.15% with Cryptococcus neoformans.

In the case of `CCC(C)NC(=O)c1cccc(C)c1` (stereo not given), the Inhibition was 27.07% in the test on Staphylococcus aureus; -10.03% in the test with Acinetobacter baumannii; 12.99% in the test on Escherichia coli; 13.06% with Klebsiella pneumoniae; 3.19% with Candida albicans; -7.62% in the test with Cryptococcus neoformans.

`COc1ccc(Br)c2c1C(=O)CC2`: the Inhibition was 10.21% in the test with Staphylococcus aureus; -14.67% in the test with Acinetobacter baumannii; 12.53% with Escherichia coli; -2.44% in the test on Klebsiella pneumoniae; 20.7% in the test on Candida albicans; -15.03% in the test with Cryptococcus neoformans.

With `COc1ccc2c(c1)C(=O)C1NC(=O)NC(=O)C1(Br)N2` (stereo not given), the Inhibition is 19.24% with Staphylococcus aureus; -10.78% in the test with Acinetobacter baumannii; 15.57% in the test with Escherichia coli; 4.36% in the test on Klebsiella pneumoniae; -1.05% in the test on Candida albicans; -13.08% in the test with Cryptococcus neoformans.

Turning to `CC(C)(C)C(=O)/C=C/c1ccc(Oc2ccccc2)cc1`, the Inhibition in the test with Staphylococcus aureus is 7.11%; with Acinetobacter baumannii it was -6.09%; with Escherichia coli it was -4.94%; in the test on Klebsiella pneumoniae, 20.89%; in the test on Candida albicans it was 4.03%; in the test with Cryptococcus neoformans it was -10.02%.

For `Cn1ncc2c(O)nc(N)nc21`, the Inhibition is 6% in the test with Staphylococcus aureus; -7.72% with Acinetobacter baumannii; 12.24% with Escherichia coli; 14.42% in the test with Klebsiella pneumoniae; -0.53% in the test on Candida albicans; 20.28% with Cryptococcus neoformans.

Consider `O=C1/C(=C/c2ccc([N+](=O)[O-])cc2)CCc2ccccc21`, for which the Inhibition with Staphylococcus aureus was 6.03%; in the test with Acinetobacter baumannii, -4.9%; with Escherichia coli it was 11.7%; in the test on Klebsiella pneumoniae, 8.24%; in the test with Candida albicans, 3.4%; in the test on Cryptococcus neoformans, -8.15%.

For `COC(=O)[C@H]1[C@H]2C[C@@H]3c4[nH]c5cc(OC)ccc5c4CCN3C[C@H]2C[C@@H](OC(=O)CC(C)=O)[C@@H]1OC`, the Inhibition in the test with Staphylococcus aureus is 16.88%; in the test on Acinetobacter baumannii it was -0.32%; with Escherichia coli, 11.28%; with Klebsiella pneumoniae, 5.93%; in the test with Candida albicans, -0.86%; in the test on Cryptococcus neoformans, -1.53%.

(Values after ChEMBL document CHEMBL4296182, “CO-ADD screening of NIH NCI Diversity Set V”.)
